Among the data in PubChem BioAssay (EPA / NIEHS) are outcome and AC50 values, retold here.

Inconclusive results are not listed. Active and inactive are the calls of the source. How the source made its calls: active means hit-call score of the fitted dose curve at least 0.9, where 1 is the maximum; inconclusive means response in the unintended direction; inactive means score below 0.9.

Chain of Nuclear receptor subfamily 1 group I member 2 (Homo sapiens) (O75469 whole entry, looked up): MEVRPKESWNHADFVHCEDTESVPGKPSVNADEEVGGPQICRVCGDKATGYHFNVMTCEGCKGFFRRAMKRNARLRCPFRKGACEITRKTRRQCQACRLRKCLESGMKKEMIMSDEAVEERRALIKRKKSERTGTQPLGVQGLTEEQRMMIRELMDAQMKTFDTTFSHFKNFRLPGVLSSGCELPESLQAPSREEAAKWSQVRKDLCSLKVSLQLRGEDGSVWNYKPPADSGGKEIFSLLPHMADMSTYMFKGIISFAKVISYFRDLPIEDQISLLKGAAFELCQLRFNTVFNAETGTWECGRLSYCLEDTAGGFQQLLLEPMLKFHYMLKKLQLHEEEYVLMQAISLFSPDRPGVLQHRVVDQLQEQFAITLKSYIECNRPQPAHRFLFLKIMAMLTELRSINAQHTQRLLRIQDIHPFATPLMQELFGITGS

This assay concerns the target Nuclear receptor subfamily 1 group I member 2 (Homo sapiens) (UniProt O75469). The assay can be described thus: ATG_PXR_TRANS: Attagene TRANS-FACTORIAL HepG2 Assay for human Pregnane X Receptor (PXR) (AID 2283008). The method, then: ATG_TRANS is a cell-based, multiplexed-readout assay that uses HepG2, a human liver cell line, with measurements taken at 24 hours after chemical dosing in a 24-well plate.ATG_PXR_TRANS is one of 30 assay component(s) measured or calculated from the ATG_TRANS assay. It is designed to make measurements of mRNA induction, a form of inducible reporter, as detected with fluorescence intensity signals by Reverse transcription polymerase chain reaction (RT-PCR) and Capillary electrophoresis technology.Data from the assay component ATG_PXR_TRANS was analyzed into 1 assay endpoint. This assay endpoint, ATG_PXR_TRANS, was analyzed in the positive analysis fitting direction relative to DMSO as the negative control and baseline of activity. Using a type of inducible reporter, measures of mRNA for gain-of-signal activity can be used to understand the reporter gene at the transcription factor-level as they relate to the gene NR1I2. Furthermore, this assay endpoint can be referred to as a primary readout, because this assay has produced multiple assay endpoints where this one serves a reporter gene function. To generalize the intended target to other relatable targets, this assay endpoint is annotated to the nuclear receptor intended target family, where the subfamily is non-steroidal.
Human liver HepG2 cells are transiently transfected with multiple reporter transcription units (MRTUs) in 6-well plates using FuGene 6 reagent (Roche; 3 ml FuGene/1 mg DNA). The MRTU constructs are regulated by a cis-regulating element (promoter). […] A major difference between the CIS and TRANS system is that in CIS activities of endogenous TFs are measured, whereas the TRANS assay evaluates changes in activities of exogenous, chimeric NR-Gal4 proteins. […] At the end of 24 hour incubation, total RNA was isolated using TriZol reagent (Invitrogen). The isolated RNA is then reverse-transcribed using oligo(dT) primer and Mo-MLV reverse transcriptase (Invitrogen) with DNAse I (Ambion) treatment for 30 min. The one-tenth of the produced cDNA was amplified by PCR using Taq DNA polymerase (Invitrogen) and two reporter sequence-specific primers. The PCR products were fluorescently labeled by primer extension with 6-arboxyfluorescein (6-FAM) 5'-labeled reporter sequence-specific primer (2 min at 95 C, 20 s at 68 C and 10 min at 72 C) and these products were digested with 5U of HpaI (New England Biolabs) for 2h at 37 C. The fragments were purified using Qiaquick PCR columns (Qiagen), analyzed on an ABI 3130xL genetic analyzer (Applied Biosystems) with peak positions identified by using a set of X-rhodamine (ROX)-labeled MapMarker1000 molecular weight standards (BioVentures). The raw capillary electrophoresis data was processed using Attagraph software (Attagene).
Take `COC(=O)CCC(=O)OC`: the compound was called inactive. For orientation: AC50 means the concentration giving half of the maximal activity seen. `CC(C)c1cccc(C(C)C)c1NC(=O)NS(=O)(=O)c1cc(C(C)(C)O)co1`: the concentration at half-maximal activity (AC50) is 9.03 µM (active). As to `O=Cc1ccccc1C=O`, the outcome was inactive.

Take `CN(C)CCCN1c2ccccc2Sc2ccc(Cl)cc21`: the compound was called inactive. In the case of `COc1ccc(C(=O)Nc2nc3ccccc3c(NCc3ccccc3)c2C#N)cc1`, the AC50 was 0.585 µM (active). With `CN(C)C(=O)NC1(c2ccccc2)CCN(CCC[C@]2(c3ccc(Cl)c(Cl)c3)CCCN(C(=O)c3ccccc3)C2)CC1`, the AC50 is 0.554 µM (active). As to `N[C@@H](Cc1c[nH]c2ccccc12)C(=O)O`, the call was inactive. For the compound `NC=O`, the outcome was inactive. Consider `OCC(CO)n1cnc(-c2ccc(F)cc2)c1-c1ccnc(Oc2ccccc2)n1`, for which the AC50 was 6.83 µM (active). Regarding `CC(C)c1cccc(C(C)C)c1`, the result was inactive. Same read-out and setting: to `CCCCOC(=O)CCCCC(=O)OCCCC` belongs “inactive”; to `CO[C@@H]1COCC[C@@H]1N[C@@H]1CC[C@@](C(=O)N2CCc3ncc(C(F)(F)F)cc3C2)(C(C)C)C1`, “inactive”. With `CCc1cc(C2=C(C(=O)O)N(c3ccccc3C(F)(F)F)S(=O)(=O)c3ccccc32)cc2c1OCO2`, the half-maximal activity concentration (AC50) was 1.42 µM (active).

Take `CN(C)C(=O)NC1(c2ccccc2)CCN(CC[C@@]2(c3ccc(F)c(F)c3)CN(C(=O)c3ccccc3)CCO2)CC1`: the AC50 was 1.13 µM (active).

`Cn1cnc2c1c(=O)[nH]c(=O)n2C`: the result was inactive. On the same count and under the same terms, the result for `CC1=C(C)S(=O)(=O)CCS1(=O)=O` reads “inactive”; that for `O=[Si]=O`, “inactive”. For the compound `Nc1nc(Cl)nc2c1ncn2[C@H]1C[C@H](O)[C@@H](CO)O1`, the outcome was inactive.

With `Cc1ccc(C(C)(C)C)c(O)c1`, the AC50 is 47.2 µM (active).

Consider `C#CC(O)C(CC)CCCC` (stereo not given), for which the AC50 was 25.5 µM (active). Take `CC(COCC(C)OC(=O)c1ccccc1)OC(=O)c1ccccc1` (stereo not given): the compound was called inactive. As to `Cc1c(C)c2c(c(C)c1O)CCC(C)(COc1ccc(CC3SC(=O)NC3=O)cc1)O2` (stereo not given), the AC50 was 3.5 µM (active). On the same count and under the same terms, the result for `CCCCc1nc2cccnc2n1Cc1ccc(-c2ccccc2-c2nnn[nH]2)cc1` reads 27.4 µM (active). As to `CC(=O)O`, the compound was called inactive. For `CC(C)(O)c1ccc(CNC(=O)c2cccnc2Oc2ccc(F)cc2)cc1`, the AC50 is 2.33 µM (active). `CC(C)OC(=O)C(C)(C)Oc1ccc(C(=O)c2ccc(Cl)cc2)cc1`: the AC50 was 5.53 µM (active). With `CC(C)COC(=O)CCCCC(=O)OCC(C)C`, the call was inactive. Take `CC(=O)CC(c1ccccc1)c1c(O)c2ccccc2oc1=O` (stereo not given): the compound was called inactive. In the case of `O=C(NS(=O)(=O)/C=C/c1cccs1)c1ccc(F)cc1Br`, the AC50 was 11.4 µM (active). As for `CS(=O)(=O)c1ccc([C@@H](C[C@H]2CCC(=O)C2)C(=O)Nc2cnccn2)cc1Cl`, the outcome was inactive.

Consider `O=C(N[C@@H](c1ccccc1)[C@@H]1CCCCN1)c1cccc(C(F)(F)F)c1Cl`, for which the concentration at half-maximal activity (AC50) is 5.4 µM (active). In the case of `CC(=O)O[C@]1(C(C)=O)CC[C@H]2[C@@H]3C=C(Cl)C4=CC(=O)[C@@H]5C[C@@H]5[C@]4(C)[C@H]3CC[C@@]21C`, the call was inactive. Regarding `CN(C)CCCN(C)CCCN(C)C`, the compound was classed as inactive. Regarding `CCCC(=O)O`, the compound was called inactive.

For the compound `CCc1nc(N)nc(N)c1-c1ccc(Cl)cc1`, the compound was called inactive.

Regarding `CCCCCCCCCC[N+](C)(C)[O-]`, the compound was classed as inactive. For `O=C(O)c1cccnc1`, the outcome was inactive. Still for that read-out and setting: to `CCCCCCC(CCCCCCCCCCC(=O)OCC(COC(C)=O)OC(C)=O)OC(C)=O` (stereo not given) belongs “inactive”. For the compound `S=c1[nH]c2ccccc2s1`, the AC50 was 31.5 µM (active). As to `Cc1ccc(-c2cc(C(F)(F)F)nn2-c2ccc(S(N)(=O)=O)cc2)cc1`, the compound was classed as inactive.
